In PubChem BioAssay (NCATS):
Inconclusive results are not listed. Calls of active or inactive are those of the source. Unless noted, calls come from the whole dose curve; as a rule, active = well fitted curve in the direction sought with a large enough effect; inconclusive = small, poorly fitted or top-dose-only effect, or another doubt; inactive = no such curve, though single readings can be large; an effect the other way counts as inactive or inconclusive.

Key:
[1] = qHTS assay for small molecule agonists of the antioxidant response element (ARE) signaling pathway measured by Nrf2-dependant transcriptional activity - cell viability counter screen (AID 720653; active = well fitted curve in the direction sought with a large enough effect in the repeat runs; an effect the other way counts as inactive or inconclusive; note: % is set by controls: 0 for no effect and ±100 for the full control effect); settings: ARE-bla HepG2 viability, CellTiter-Glo ATP luminescence, 16 h; max response: stronger effect = lower value
Outline: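 ARE-bla HepG2 cells treated with compounds for 16 h at 37C; this counter screen measures viability as intracellular ATP by CellTiter-Glo luminescence after 30 min at room temperature.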

[2] = qHTS assay for cell viability of HEK293 cells (AID 743288); settings: ATP luminescence (CellTiter-Glo), 18 h; max response: stronger effect = lower value; note: % is set by controls: 0 for no effect and ±100 for the full control effect; nearly all actives have a fitted effect of over 50% in size
Outline: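 Total intracellular ATP, measured with a luciferase-coupled reagent, indicates the number of viable HEK293 cells. Exposure to test chemicals lasts 18 h at 37 C in 1,536-well format at 2,000 cells/well.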

[3] = qHTS assay for cell viability of the p53RE-bla HCT-116 cell line (AID 743292); note: % is set by controls: 0 for no effect and ±100 for the full control effect; nearly all actives have a fitted effect of over 55% in size
Outline: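 Quantitative high-throughput format: compounds in DMSO were pinned onto p53RE-bla HCT-116 cells (4,000/well) and incubated 16 h at 37 C. Total intracellular ATP, read by CellTiter-Glo luminescence, reflects viable cell number.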

[4] = qHTS profiling for inhibitors of Plasmodium falciparum proliferation (AID 504749);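 note: 0% = DMSO vehicle and full inhibition = artemisinin control; nearly all actives have a fitted effect of over 60% in size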; settings: P. falciparum in erythrocytes, SYBR Green DNA, 72 h, at 28.7 µM (top of the series)
Outline: (§1)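 Readout was DNA-dye fluorescence from lysed cultures, ex 485/em 535 nm. Parasitized red cells had grown 72 h with compound; data scaled between 0.29 uM artemisinin and DMSO wells and corrected using vehicle-only plates.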

3D7 = assay: as above; settings: P. falciparum in erythrocytes, SYBR Green DNA, 72 h; series mostly up to 28.7 µM
Outline: as §1

7G8 = assay: as above; settings: P. falciparum in erythrocytes, SYBR Green DNA, 72 h; series mostly up to 28.7 µM
Outline: as §1

AA1029 = assay: as above; settings: P. falciparum in erythrocytes, SYBR Green DNA, 72 h; series mostly up to 28.7 µM
Outline: as §1

AS120 = assay: as above; settings: P. falciparum in erythrocytes, SYBR Green DNA, 72 h; series mostly up to 28.7 µM
Outline: as §1

ATS189 = assay: as above; settings: P. falciparum in erythrocytes, SYBR Green DNA, 72 h; series mostly up to 28.7 µM
Outline: as §1

ATS95 = assay: as above; settings: P. falciparum in erythrocytes, SYBR Green DNA, 72 h; series mostly up to 28.7 µM
Outline: as §1

C2A = assay: as above; settings: P. falciparum in erythrocytes, SYBR Green DNA, 72 h; series mostly up to 28.7 µM
Outline: as §1

CP185 = assay: as above; settings: P. falciparum in erythrocytes, SYBR Green DNA, 72 h; series mostly up to 28.7 µM
Outline: as §1

CP191 = assay: as above; settings: P. falciparum in erythrocytes, SYBR Green DNA, 72 h; series mostly up to 28.7 µM
Outline: as §1

CP192 = assay: as above; settings: P. falciparum in erythrocytes, SYBR Green DNA, 72 h; series mostly up to 28.7 µM
Outline: as §1

CP194 = assay: as above; settings: P. falciparum in erythrocytes, SYBR Green DNA, 72 h; series mostly up to 28.7 µM
Outline: as §1

CP201 = assay: as above; settings: P. falciparum in erythrocytes, SYBR Green DNA, 72 h; series mostly up to 28.7 µM
Outline: as §1

CP203 = assay: as above; settings: P. falciparum in erythrocytes, SYBR Green DNA, 72 h; series mostly up to 28.7 µM
Outline: as §1

CP211 = assay: as above; settings: P. falciparum in erythrocytes, SYBR Green DNA, 72 h; series mostly up to 28.7 µM
Outline: as §1

CP215 = assay: as above; settings: P. falciparum in erythrocytes, SYBR Green DNA, 72 h; series mostly up to 28.7 µM
Outline: as §1

CP217 = assay: as above; settings: P. falciparum in erythrocytes, SYBR Green DNA, 72 h; series mostly up to 28.7 µM
Outline: as §1

CP237 = assay: as above; settings: P. falciparum in erythrocytes, SYBR Green DNA, 72 h; series mostly up to 28.7 µM
Outline: as §1

CC1CCC(C(C)C)C(O)C1 (configuration not stated)
inactive: max response [1] 1.08% | max response [2] -1.68% | Potency [3] | activity, negative = inhibition ([4]; parasite line A) 7.33% | activity, negative = inhibition ([4]; parasite line B) 4.66% | Potency (3D7) | Potency (7G8) | Potency (AA1029) | Potency (AS120) | Potency (ATS189) | Potency (ATS95) | Potency (C2A) | Potency (CP185) | Potency (CP191) | Potency (CP192) | Potency (CP194) | Potency (CP201) | Potency (CP203) | Potency (CP211) | Potency (CP215) | Potency (CP217) | Potency (CP237)
